From PubChem
An excerpt weighted towards active compounds, which were near 8% of everything screened.
HT1080NT lethal = kills 2HG-producing HT-1080-NT fibrosarcoma cells | HT-1080-NT fibrosarcoma viability, CellTiter-Glo ATP luminescence, 48 h | Potency, µM (highest dose often 46.1 µM), for the others: top-dose activity, negative = less viability, actives largely listed as cytotoxic | 360,000 tested, 1.6% active | AID 686970;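 also: NT is the 2HG producing partner of a matched IDH1 knockdown line; 0% = DMSO-treated cells and -100% = media-only wells without cells; nearly all actives have a fitted effect of over 55% in size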
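Viability by CellTiter-Glo luminescence after 48 h compound exposure at 37C of HT-1080-NT cells (750/well, RPMI, 5% FBS). % activity scaled between DMSO wells and medium-only wells, then curve-fitted and categorized by curve class.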
MCF10A rerep = induces DNA re-replication in MCF 10a normal breast cells; Potency, µM (top dose mostly 46.1 µM), without a hit: top-dose activity, positive = re-replication, actives largely listed as activators; MCF 10A DNA re-replication, Hoechst nuclear intensity, 48 h; 350,000 tested, 2.9% active; also: % of control where 0% means no effect; nearly all actives have a fitted effect of over 50% in size
HT1080 IDH1KD tx = toxicity to HT-1080 IDH1 knockdown cells (counter line) | HT-1080 IDH1 knockdown viability, ATP luminescence, 48 h | Potency, µM (series often up to 46.1 µM), for inactives: at the top dose activity, negative = toxicity, most hits filed as cytotoxic | 360,000 tested, 2% active;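 also: 0% = DMSO wells and -100% = cell-free medium wells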
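Cytotoxicity counter-line: IDH1KD HT-1080, 48 h, CellTiter-Glo. Curves classed by r2, magnitude and activity.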
SW480 rereplic = DNA re-replication induction in SW480 cells | SW480 DNA re-replication, Hoechst DNA content imaging, 48 h | Potency, µM (doses to about 46.1 µM), for inactives: at the top dose re-replication activation, hits mostly activators | 340,000 tested, 1.8% active; also: % of control where 0% means no effect; nearly all actives have a fitted effect of over 55% in size
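Readout is total intensity of Hoechst-stained nuclei, excited at 405 nm and collected at 500-530 nm. Compound treatment lasted 48 hr at 37 C in 5% CO2 before staining.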
KB-3-1 cytotox = kills parental KB-3-1 adenocarcinoma cells; AID 1347075; 400,000 tested, 1.4% active; Potency, µM (highest dose often 46.1 µM), actives largely listed as cytotoxic; KB-3-1 viability, CellTiter-Glo ATP luminescence, 72 h; also: % is scaled to controls: 0 for no effect and ±100 for the full control effect; nearly all actives have a fitted effect of over 60% in size
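Screening of KB-3-1 cells (DMEM, 10% FBS, phenol-red free) ran from lowest to highest compound concentration; after 72 h at 37 °C viability was read luminescently and curves fitted.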
KB-V1 cytotox = kills drug-selected multidrug resistant KB-V1 cells. KB-V1 MDR cells viability, CellTiter-Glo, 72 h. Potency, µM (doses to about 46.1 µM), most hits filed as cytotoxic. 400,000 tested, 3.4% active; also: % is scaled to controls: 0 for no effect and ±100 for the full control effect; nearly all actives have a fitted effect of over 60% in size
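Readout: CellTiter-Glo luminescence, 10 min after addition. Cells: KB-V1 MDR subline, 72 h at 37 degrees C with compound. Analysis: corrected, normalized data fitted to concentration-effect curves.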
Active calls of the source: *; i = inactive; ? = inconclusive; · = not tested or not shown; [ ] = dose if it differs, or a comment. Calls follow the shape of the dose curve; as a rule, active = well fitted curve in the direction sought with a large enough effect; inconclusive = small, poorly fitted or top-dose-only effect, or another doubt; inactive = no such curve, though single readings can be large; an effect the other way counts as inactive or inconclusive. Potency is read from the fitted curve at half-maximal effect.

SMILES	HT1080NT lethal	MCF10A rerep	HT1080 IDH1KD tx	SW480 rereplic	KB-3-1 cytotox	KB-V1 cytotox
Cc1cc(C)cc(NS(=O)(=O)c2ccc3[nH]cc(C(=O)N4CCCCCC4)c(=O)c3c2)c1	·	·	·	·	i	i
CN=c1scc(-c2cccs2)n1/N=C/c1ccccc1O	?	15µM*	?	11%	?	?
Cc1c(O)ccc2c3c(c(=O)oc12)CCC(C)C3 (stereo not drawn)	-20%	5%	-14%	4%	i	?
Cc1ccc(C(=O)NNc2ncnc3c2cnn3C)cc1	15%	-1%	1%	-52%	i	i
O=C(Nc1ccc(F)cc1)Nc1nnc(Cc2ccccc2F)s1	-16%	2%	-12%	1%	i	18µM*
Cc1ccc(OCc2cc(C(=O)N3CCN(C4CCCC4)CC3)no2)cc1C	2%	?	3%	1%	i	?
CCOc1ccccc1NC(=O)CSc1nnnn1-c1ccccc1	-10%	-4%	-13%	-1%	i	9.2µM*
CCOc1cc(C(=O)N2CCC(c3ccncc3)CC2)cc(OCC)c1OCC	·	·	·	·	i	i
CCOC(=O)c1c(NC(=O)CN2C(=O)NC(C)(c3ccc(OC(F)F)cc3)C2=O)sc(C)c1C (stereo not drawn)	?	?	-29%	-1%	i	i
Cc1cc[n+](C)c2ccccc12	·	·	·	·	i	i
Cc1ccccc1CC(=O)N1CCN(S(=O)(=O)c2cccs2)CC1	-1%	3%	-1%	-1%	i	i
CO[C@H]1O[C@H](CBr)[C@@H](OC(=O)c2ccccc2)[C@H](O)[C@H]1O	12%	-2%	19%	-7%	i	i
Cc1ccc(-c2csc(/C=C3\SC(C)C(=O)N3CC(=O)Nc3ccccc3F)n2)cc1 (stereo not drawn)	17%	18µM*	12%	-3%	i	?
CCOC(=O)c1c(SCCN2CCCC2)n(-c2ccccc2)c(=S)n(-c2ccccc2)c1=O	?	4.6µM*	7.3µM*	6.5µM*	i	i
CC(=O)Nc1ccc(OCC(O)CN2C(C)CCCC2C)cc1 (stereo not drawn)	9%	-1%	15%	·	i	i
COc1ccccc1-c1sc2cc3c(cc2c1C#Cc1ccccn1)OCO3	-5%	?	-8%	0%	i	i
CN(C)CCCN(C(=O)c1ccc2c(c1)CCCC2)c1nc2ccc(Cl)cc2s1	?	?	?	?	?	10µM*
CCOC(=O)[C@]12CCCC=C1N(Cc1ccc3c(c1)OCO3)C(=O)[C@H](CC(=O)NCc1ccc(OC)c(OC)c1)C2	3%	·	8%	·	i	i
CCCCc1ccc(-n2nnnc2SCC(=O)Nc2cc(OC)c([N+](=O)[O-])cc2C)cc1	1%	?	2%	?	i	i
CCOc1ncccc1C(=O)NCc1ccc(C)cc1	1%	?	6%	-82%	i	18µM*
COc1ccc2c(c1)C(SCC(=O)NCCc1ccccc1)CC(C)(C)O2 (stereo not drawn)	-7%	2%	-11%	26%	i	i
CCc1ccc(NC(=O)c2ccc(S(=O)(=O)NCc3cccnc3)cc2)cc1	-16%	?	1%	11%	i	i
O=C(CSc1nc2ccccc2s1)N1CCCCC1	-12%	-8%	17%	13%	i	i
Cc1ccc(/C(N)=N/OC(=O)N2CCOCC2)cc1	?	0%	18µM*	1%	i	?
Cc1cccc(C(=O)NCC(=O)OCc2nnc(-c3ccccc3)o2)c1	-7%	5%	0%	-11%	i	?
SMILES	HT1080NT lethal	MCF10A rerep	HT1080 IDH1KD tx	SW480 rereplic	KB-3-1 cytotox	KB-V1 cytotox
CC1(C)Cc2c(sc3nnn(Cc4ccc(Cl)cc4)c(=O)c23)CO1	4%	27%	-1%	20%	?	6.5µM*
CCOC(=O)N1CCC(N(CCOC)C(=O)Nc2ccc(CC)cc2)CC1	-7%	19%	-6%	22%	i	?
Nc1ccc(-c2cc3ccccc3oc2=O)cc1	6%	6%	24%	0%	i	i
COc1cc(C)cc(OC)c1OCC(=O)Nc1cc(C)on1	-2%	-2%	-1%	-5%	i	21µM*
O=[N+]([O-])c1ccc(Cl)c(/C=N/NC(=S)Nc2ccccc2)c1	?	?	4.5µM*	1%	i	i
O=C(NCC1CCCO1)C1c2ccccc2C(=O)N1C1CCCCCCC1 (stereo not drawn)	4%	17%	11%	9%	i	7.3µM*
COc1ccc2[nH]cc(CCNC(=O)c3ccc4ccccc4n3)c2c1	-22%	15µM*	?	-64%	i	i
CC(=O)c1ccc(Nc2cc(C)nc3c(C)cc(C)cc23)cc1	9.2µM*	?	8.2µM*	2.6µM*	?	?
Cn1c(/C=N/NC(=O)c2ccccc2)nc2ccccc21	10µM*	1%	?	0%	i	?
COc1ccc(/C=N/NC(=O)c2nn(C)cc2Br)cc1CSCc1ccco1	1%	1%	2%	-6%	·	·
COc1ccccc1-c1noc(-c2ccccc2C(=O)Nc2cccnc2)n1	-7%	7%	-3%	1%	i	10µM*
COc1ccc(/C=N/NC(=S)NCc2ccccc2)cc1OC	1%	-21%	-1%	-7%	i	21µM*
O=C(NNc1c2ccccc2nc2ccccc12)c1ccc(O)cc1O	?	-16%	?	2%	i	i
CCc1ccc(C(=O)Cc2cc3cccc(OC)c3oc2=O)cc1	-1%	-17%	0%	-11%	i	i
COc1cccc(/C=C2/CCC(CN(C)C)C2=O)c1 (stereo not drawn)	?	2.3µM*	?	5.8µM*	?	?
COC(=O)C1(c2ccccc2)NC(c2cccs2)C2C(=O)N(c3ccccc3)C(=O)C21 (stereo not drawn)	5%	18%	-11%	51%	?	23µM*
O=C(NCc1ccccc1)c1ccc2c(=O)[nH]c3c(C(=O)NCC4CCCO4)sc(=S)n3c2c1 (stereo not drawn)	-4%	-10%	0%	-14%	?	i
O=C1Nc2ccc(Br)cc2C1(O)c1ccccc1 (stereo not drawn)	-5%	-13%	6%	10%	i	i
